In PubChem BioAssay (NCI) one finds growth data, which are given here for 28 molecules.

SMILES strings stand for the structures. Several values for one entry are separate records, joined by “and”; a condition that tells them apart may be missing. Equal entries are not always repeated. This is part of a sample that, as a whole, favours compounds with a hit. Of some 83,000 tested, about 20% had one in any assay.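 Method: cells in 96-well plates; compound added at one concentration; 48 h incubation; percent growth measured; values under 10 scored active.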 A number with no mark means an inactive call. Activity calls are given as the source filed them.

The test system of this assay is HL-60(TB) leukemia. Nature of the assay: NCI-60 one-dose screen, 48 h (100 = growth as untreated, 0 = no growth, -100 = all killed). Particulars: 10 µM unless noted.
As for `Nc1cccc(Nc2cc(S(=O)(=O)O)c(N)c3c2C(=O)c2ccccc2C3=O)c1`, the growth was 105%.
Then `Cc1ccc(-c2nc([P+](c3ccccc3)(c3ccccc3)c3ccccc3)c(N3CCOCC3)o2)cc1`, with -27.7% (active).
Then `CN1CCN(CCOc2ccc(-c3cnc4c(-c5ccccc5F)cnn4c3)cc2)CC1`, with -30.2% (active); and `O[C@H]1CO[C@H]2[C@@H]1OC[C@@H]2Oc1ccc(Nc2nc(Nc3ccc(F)c(Cl)c3)ncc2F)cc1Cl`, with 104%; and `O=C1c2cccnc2-c2nccc3c2c1nc1cc(Br)ccc13`, with -68.1% (active) and -56.3% (active).
Under `CN(C)CCNc1nc2ccccc2c2c(=O)c3cc(F)ccc3sc12` stands 38.1%; under `Cc1nn(-c2ccccc2)c(N2CCOCC2)c1-c1nc2ccc([N+](=O)[O-])cc2[nH]1`, 77.1%; under `CC1(C)OC2C(CO[Si](C)(C)C(C)(C)C)OC(n3c(I)c(C#C[Si](C)(C)C)c(=O)[nH]c3=O)C2O1` (stereo not drawn), 69.5%.
On to `Cc1sc2nc(N3CCCCC3)[nH]c(=O)c2c1C`, for which the growth is 102%.
Then `CC1(C)CN(Cc2ccccc2)CCN1Cc1ccccc1`, with 100%; and `O=C(O)c1ccc(-n2cc(CNc3ccc(Oc4ccccc4)cc3)c(-c3ccccc3)n2)cc1`, with 92.5%; and `O=S(=O)(NCCCNc1cc(-c2cn(-c3ccccc3)nc2-c2cccc(O)c2)ccn1)c1ccc(Cl)cc1`, with 1.22% (active).
`COC(=O)c1nc(-c2ccc(C)cc2)oc1S(=O)(=O)c1cccc(OC)c1`: the growth is 44.7%.
Then `c1ccc2c(c1)cnc1ccccc12`, with 94.9%.
Then `CC1(C)CC2=C3C=C[C@@H]4[C@@]5(C)CCC(=O)C(C)(C)[C@@H]5CC[C@@]4(C)[C@]3(C)CC[C@@]2(C(=O)O)CC1=O`, with 66.8%; and `COC(=O)C1(O)NC(=C(C#N)C#N)C(C#N)=C1C(=O)c1ccc(OC)c(OC)c1` (stereo not drawn), with 79%.
Under `COc1cc2nc(-c3ccc(C(F)(F)F)cc3)cc(OCCCN3CCCCC3)c2cc1OC` stands 25%; under `C=CCN(CCOC(=O)c1ccc([N+](=O)[O-])cc1)CCOC(=O)c1ccc([N+](=O)[O-])cc1`, 88.1%; under `COc1ccc(/C=C2/SC(=S)NC2=O)c(OC)c1OC`, 83.8%.
Regarding `CS(=O)(=O)OCC1NC(=O)C(COS(C)(=O)=O)NC1=O` (stereo not drawn), the growth was 98% and 106%.
With `COc1cc(-c2nc3sc4c(c3c(=O)[nH]2)CCCCCC4)cc(OC)c1OC`, the growth was -19.3% (active).
Then `CNC(=O)Nc1ccc(-c2nc(N3CCOCC3)nc3c2cnn3C2CCOCC2)cc1`, with 11.3%; and `CC1CCC(=O)N1c1ccc(N)cc1` (stereo not drawn), with 104%.
Under `C=C(c1ccc(C(=O)O)cc1)c1cc2c(cc1C)C(C)(C)CCC2(C)C` stands 59.3% and 74.6%; under `CC/C=C\C[C@H](O)C/C=C1/C(=O)C(Cl)=C[C@@H]1C/C=C\CCCC(=O)O`, 19.4%.
Then `COc1cccc2cc(-c3cc4ccccc4[nH]3)/c(=N/C(=S)Nc3ccccc3)oc12`, with 101%.
As for `CC(=O)c1ccc2c(c1)c1ccccc1n2C`, the growth was 84.1%.
Under `COc1ccc(N)c(S)c1` stands 93.4%.
